Assay outcomes (PubChem BioAssay)
TDP1 cell noCPT – qHTS for Inhibitors of human tyrosyl-DNA phosphodiesterase 1 (TDP1): qHTS in cells in absence of CPT; DT40 Tdp1-/- hTDP1 cells, no CPT, ATP luminescence, 48 h; Potency, µM (series often up to 46.2 µM), for inactives: top-dose activity change, negative = growth inhibition, most hits filed as inhibitors; 15% of 420,000 active; AID 686978, 2013; further: potency means the concentration at half of the fitted maximal effect; on the % scale 0 is the no-effect control and ±100 the full control effect; nearly all actives have a fitted effect of over 55% in size
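No-CPT arm: Tdp1-/-;hTDP1 DT40 cells (400/well) plus compounds, incubated ≥48 hr at 37 °C. Readout CellTiter-Glo luminescence.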
TDP1 cell CPT – growth inhibition of DT40 Tdp1-/-;hTDP1 cells with camptothecin (screen for TDP1 inhibitors) | Potency, µM (top dose mostly 46.2 µM), for the others: top-dose activity change, negative = growth inhibition, usual class: inhibitors | chicken DT40 Tdp1-/-;hTDP1 cells + 20 nM CPT, ATP luminescence, 48 h | AID 686979 | 12% of 420,000 active; further: potency means the concentration at half of the fitted maximal effect; on the % scale 0 is the no-effect control and ±100 the full control effect; nearly all actives have a fitted effect of over 55% in size
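Chicken DT40 Tdp1-/- cells stably complemented with human TDP1 were seeded at 400 cells/well in medium containing 20 nM camptothecin, exposed to pin-transferred compounds, and grown at 37 °C for at least 48 hr. Viability was read as ATP luminescence.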
IL1B secr inh – inflammasome signaling inhibition, IL-1 beta readout | AID 743279 | THP-1 LPS/ATP IL-1B secretion, AlphaLISA, 16 h; active compounds read low | activity change, % at 57.5 µM | 4.7% of 360,000 active; in the data active means activity change below about -50%; inconclusive means mostly about -30% to -49%; further: on the % scale 0 is the no-effect control and ±100 the full control effect
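Secreted IL-1B measured by AlphaLISA bead assay after 16 h compound exposure of THP-1 cells; compounds (final up to 57.5 uM) added 1 h before LPS (250 ng/mL) and ATP (1.25 mM) stimulation; lower signal means less secretion.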
TDP1 block – inhibitors of human tyrosyl-DNA phosphodiesterase TDP1; Q9NUW8; recombinant TDP1, AlphaScreen DNA substrate cleavage; Potency, µM (titrated, usually from 130 µM), for the others: top-dose activity change, negative = inhibition, most hits filed as inhibitors; 0.28% of 350,000 active; AID 485290; further: potency means the concentration at half of the fitted maximal effect; on the % scale 0 is the no-effect control and ±100 the full control effect; nearly all actives have a fitted effect of over 40% in size
Target sequence (Q9NUW8 whole entry, looked up): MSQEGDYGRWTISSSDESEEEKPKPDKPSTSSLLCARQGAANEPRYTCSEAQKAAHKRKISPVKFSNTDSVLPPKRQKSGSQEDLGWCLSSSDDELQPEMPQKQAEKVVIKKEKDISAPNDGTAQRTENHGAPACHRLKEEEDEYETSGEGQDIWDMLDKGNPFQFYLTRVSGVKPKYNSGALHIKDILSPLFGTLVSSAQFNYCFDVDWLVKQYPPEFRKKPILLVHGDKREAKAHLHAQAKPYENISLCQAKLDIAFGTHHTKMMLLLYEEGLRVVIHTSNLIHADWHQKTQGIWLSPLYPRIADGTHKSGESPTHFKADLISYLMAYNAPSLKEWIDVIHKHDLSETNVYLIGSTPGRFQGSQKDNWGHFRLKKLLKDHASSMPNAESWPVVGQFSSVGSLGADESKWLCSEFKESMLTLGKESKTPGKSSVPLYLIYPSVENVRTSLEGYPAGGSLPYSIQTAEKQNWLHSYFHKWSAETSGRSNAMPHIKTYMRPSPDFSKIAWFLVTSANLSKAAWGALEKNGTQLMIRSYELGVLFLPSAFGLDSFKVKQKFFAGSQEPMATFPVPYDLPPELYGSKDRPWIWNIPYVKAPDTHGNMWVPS
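Recombinant human Tdp1 (E. coli-expressed, 1 nM final) preincubated with compounds 15 min at room temperature, then 5'-biotin/3'-phosphotyrosine-FITC DNA substrate (15 nM final) added for 5 min. AlphaScreen beads (10 ug/ml final) added 10 min; cleavage lowers signal.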
TGFb inhibitor – blocks TGF-b signaling; Potency, µM (titrated, usually from 46.1 µM), for inactives: top-dose activity, negative = inhibition, usual class: inhibitors; HepG2 CAGA-GFP TGF-b/SMAD3 reporter, GFP fluorescence, 18 h; TGF-beta stimulated, 500 pg/mL final; 1.2% of 410,000 active; further: potency means the concentration at half of the fitted maximal effect; on the % scale 0 is the no-effect control and ±100 the full control effect; nearly all actives have a fitted effect of over 65% in size
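Smad-responsive CAGA-GFP expression was quantified in HEPG2 cells exposed to compounds and 500 pg/mL final TGF-beta for 18 h at 37 degrees C; unstimulated wells defined full inhibition.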
HepG2 tox – counter-screen for TGF-b inhibitors: cytotoxicity in HepG2 cells. HepG2 CAGA-GFP viability, ATP luminescence, 18 h. Potency, µM (titrated, usually from 46.1 µM), for the others: top-dose activity change, negative = cytotoxicity, hits mostly cytotoxic. 0.76% of 410,000 active; further: potency means the concentration at half of the fitted maximal effect
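CellTiter-Glo luminescence gave cytotoxicity after 18 hours at 37 degrees C. The cells were HepG2 CAGA-GFP in 1% FBS DMEM, stimulated with 500 pg/mL TGF-beta after compound addition. %Activity was normalised to no-cell wells (complete cell-killing) and DMSO (no toxicity), and curves were fitted and classified.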
Starred values were filed as active, the others as inactive; ? = inconclusive; nt = not tested or not shown; ! = not confirmed by another sample; [ ] = dose if it differs, or a comment. Only some compounds are listed: those with a hit (about 18% of all), similar ones and a draw of the others. Unless noted, the call rests on the fitted dose curve; in most records, active means well fitted curve in the direction sought with a large enough effect; inconclusive means small, poorly fitted or top-dose-only effect, or another doubt; inactive means no such curve, though single readings can be large; an effect the other way counts as inactive or inconclusive.

SMILES	TDP1 cell noCPT	TDP1 cell CPT	IL1B secr inh	TDP1 block	TGFb inhibitor	HepG2 tox
CC1CCC2C(C)C3C(CC4[C@@H]5CC=C6C[C@@H](O)CC[C@]6(C)C5CC[C@]34C)N2C1 (some centres not stated)	nt	nt	nt	5%	nt	nt
NC(=O)c1ccc(NC(=O)CSc2nncn2-c2ccccc2)cc1	9%	-1%	-3	9%	12%	7%
COc1ccc(NC(=O)N(Cc2cc3cc(C)ccc3[nH]c2=O)CC2CCCO2)cc1 (configuration not stated)	?	18µM*	?	2%	-19%	-18%
O=C(NCc1cccc(Cl)c1)c1ccc(NC(=O)N2CC3CCCN3c3ccccc32)cc1 (configuration not stated)	13µM*	23µM*	nt	11%	-4%	1%
Cc1ccc(/C=C/C(=O)NCCc2ccccc2)o1	29µM*	5.8µM*	-27	0%	2%	1%
Cc1onc(-c2ccccc2)c1C(=O)NN1CCOCC1	-14%	-7%	0	1%	-14%	-22%
O=C(NCc1ccccc1)NC(=O)c1ccncc1	-25%	-6%	0	-2%	-6%	1%
O=[N+]([O-])c1cc(S(=O)(=O)N2CCCCC2)ccc1NCc1cccc(Cl)c1	29µM*	-16%	-18	8%	?	-8%
c1ccc2c(c1)c1c(c3ccccc32)CN2CCCC2C1 (configuration not stated)	8.2µM*	5.2µM*	-97*	nt	?	-10%
CC(=O)c1cccc(NC(=O)c2ccc3c(Cl)c4c(nc3c2)CCCC4)c1	23µM*	?	-21	-2%	-6%	-18%
COCCNc1nc(NCCOC)c2sc(-c3ccccc3)cc2n1	26µM*	26µM*	nt	nt	-2%	-29%
COc1ccc(NS(=O)(=O)c2ccc(C)c(C(=O)N3CCN(Cc4cc(OC)ccc4OC)CC3)c2)cc1	23µM*	21µM*	-15	nt	2%	-11%
COc1ccc(CC(=O)NCC(c2ccc(Cl)cc2)N2CCOCC2)cc1 (configuration not stated)	-20%	-9%	nt	4%	-20%	-7%
Cc1cc(C(O)c2ncc(-c3ccccc3)[nH]2)ccc1F (configuration not stated)	?	16µM*	23	nt	4%	-14%
CC(C)(C)n1nnnc1C(c1cccnc1)N1CCN(c2ccccc2F)CC1 (configuration not stated)	0%	0%	20	1%	4%	-10%
Cc1ccc(CNC(=O)Cc2ccc(Br)cc2)cc1	7.3µM*	9.2µM*	31	nt	-6%	2%
CCCC[C@@H](CNC)NC[C@H](NCCCCC1CCCCC1)C(C)C	5.2µM*	6.5µM*	?	nt	?	-99%
CCCCCn1c(=O)[nH]c2cc(C(=O)Nc3ccc(OC)c(OC)c3)ccc2c1=O	-14%	4%	nt	6%	18%	6%
COc1ccc(CC(=O)NCc2ccc3c(c2)CCN3C(=O)c2ccc(C)cc2)cc1OC	12µM*	13µM*	nt	9%	-15%	-14%
COc1c(-c2ccccc2)oc2c(ccc3occc32)c1=O	?	-18%	0	-4%	-1%	-17%
CCS(=O)(=O)c1cccc(C(=O)N2CCN(c3nc4c(C)ccc(Cl)c4s3)CC2)c1	?	16µM*	nt	3%	?	-42%
Cc1cccc(C(=O)Nc2ccc(-c3nc4cc(C(C)C)ccc4o3)cc2)c1	16µM*	16µM*	nt	-1%[12.3 µM]	?	-42%
O=C(CSc1nncn2c1cc1occc12)Nc1ccccc1C(F)(F)F	?	?	nt	5%	?	-26%
CC(=O)N1CCc2cc(S(=O)(=O)NC(CC(C)C)C(=O)Nc3ccc(C(C)C)cc3)ccc21 (configuration not stated)	?	?	nt	5%	0%	-9%
COc1ccc(Oc2ncc3ncc(=O)n(C)c3n2)cc1	?	-4%	nt	nt	nt	nt
SMILES	TDP1 cell noCPT	TDP1 cell CPT	IL1B secr inh	TDP1 block	TGFb inhibitor	HepG2 tox
COCc1cccc(-c2csc(C(C)(NC(C)=O)c3ccc(OC)cc3)n2)c1 (configuration not stated)	?	18µM*	-23	nt	18%	-10%
O=C(N/N=C/c1cn(-c2ccccc2)nc1-c1cccs1)c1ccccc1F	-120%	16µM*	-12	3%	?	-29%
OC1CC2CCC(C1)N2CCCN1c2ccccc2Sc2ccc(Cl)cc21 (configuration not stated)	15µM*	23µM*	-81*	nt	?	22µM*
COc1ccc(/C=N/OC(=O)Nc2ccc(Cl)cc2)c(OC)c1	-14%	16%	?	nt	-14%	0%
CSc1ccccc1C(=O)NCCOc1ccccc1C	?	?	-11	-3%	-4%	-3%
O=C(CSc1nc2ccccc2[nH]1)Nc1nc(-c2ccc(Br)cc2)cs1	16µM*	23µM*	-14	0%	1%	-2%
Cc1ccc(C)c(NC2=C(c3ccc(C(F)(F)F)cc3)C(=O)c3ccccc32)c1	5.8µM*	5.8µM*	nt	8%	-4%	-31%
CC(=O)N/N=C(\C)C1COc2ccccc2O1 (configuration not stated)	-4%	3%	9	nt	11%	9%
O=C1C(NS(=O)(=O)c2ccc(Cl)cc2)=C(N2CCCCC2)C(=O)c2ccccc21	18µM*	26µM*	?	1%	?	-114%
O=C(COC(=O)c1cc([N+](=O)[O-])ccc1N1CCOCC1)Nc1ccc(Cl)cn1	?	?	-9	5%	?	-34%
C=C1Nc2ccccc2C(=O)N1c1ccc(C(=O)N2CCN(C(=O)c3ccco3)CC2)cc1	1%	10%	nt	1%	-1%	-22%
CC(=O)c1ccccc1NC(=O)CSc1nnc2ccccn12	nt	nt	nt	0%	nt	nt
CCS(=O)(=O)Nc1cc(C(=O)N[C@H]2CCCCNC2=O)c2c(c1)nc(-c1ccccc1)n2C	-10%	1%	nt	nt	nt	nt
CCOC(=O)c1[nH]c2ccccc2c1NC(=O)c1ccc(OC)c(OC)c1	?	?	nt	6%	-2%	-33%
CC1CCc2c(ccc3ccccc23)C1=O (configuration not stated)	-24%	-2%	-5	nt	1%	-1%
Nc1nc(-c2ccccc2)[nH]c(=O)c1N	?	26µM*	-14	-4%	2%	-31%
Cc1ccc(C)c(NC(=O)c2cc(C)nc3ccccc23)c1	?	-24%	16	nt	-1%	-7%
Cc1coc2cc3oc(=O)c(CC(=O)NCCc4ccccc4)c(C)c3cc12	?	?	nt	2%	-11%	-3%
